A selection: hits, their analogues and other compounds. The true share with any hit is near 17%.
S2 tox = Viability Counterscreen for Primary qHTS for Inhibitors of ATXN expression | S2 cells (HEK-293 line with an ATXN2-luciferase reporter) viability, CellTiter-Fluor protease fluorescence, 24 h | Potency, µM (doses to about 56.7 µM), usual class: cytotoxic | 0.49% of 400,000 active; also: nearly all actives have a fitted effect of over 40% in size
TGFb SMAD3 inh = qHTS for Inhibitors of TGF-b; HepG2 CAGA-GFP TGF-b/SMAD3 reporter, GFP fluorescence, 18 h; TGF-beta stimulated, 500 pg/mL final; Potency, µM (titrated, usually from 46.1 µM), usual class: inhibitors; 1.2% of 410,000 active; also: nearly all actives have a fitted effect of over 65% in size
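Per well, imaged GFP fluorescence of HEPG2 CAGA-GFP cells gives the signal; cells get compound, then TGF-beta (500 pg/mL final), 18 h at 37 degrees C; %Activity versus -TGF-beta and +DMSO controls.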
HepG2 tox = qHTS for Inhibitors of TGF-b: Cytotox Counterscreen; AID 588856, 2011; Potency, µM (highest dose often 46.1 µM), actives largely listed as cytotoxic; 0.76% of 410,000 active; HepG2 CAGA-GFP viability, ATP luminescence, 18 h
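HepG2 CAGA-GFP cells (1000/well, DMEM with 1% FBS) received compound, then TGF-beta at 500 pg/mL final, and were incubated 18 hours at 37 degrees C. Viability was read by CellTiter-Glo luminescence. Media-only wells were set as complete cell-killing and DMSO as no toxicity.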
ATXN2 expr inh = Primary qHTS for Inhibitors of ATXN expression; HEK-293 ATXN2-luciferase reporter, luminescence, 24 h; Potency, µM (top dose mostly 57 µM), actives largely listed as inhibitors; 0.72% of 360,000 active; also: nearly all actives have a fitted effect of over 55% in size
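ATXN2-luciferase reporter cells (luciferase flanked by upstream and downstream ATXN2 gene portions) were treated 24 h at 37 °C with compounds at up to 57 uM. SteadyGlo luminescence gave expression; GF-AFC fluorescence gave viability.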
DT40 TDP1 no CPT = qHTS for Inhibitors of human tyrosyl-DNA phosphodiesterase 1 (TDP1): qHTS in cells in absence of CPT. DT40 Tdp1-/- hTDP1 cells, no CPT, ATP luminescence, 48 h. Potency, µM (titrated, usually from 46.2 µM), actives largely listed as inhibitors. 15% of 420,000 active. AID 686978, 2013; also: nearly all actives have a fitted effect of over 55% in size
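Chicken DT40 Tdp1-/- cells complemented with human TDP1, screened without camptothecin (DMSO vehicle only), 400 cells/well. Compounds pin-transferred, cells incubated at 37 °C for at least 48 hr. Growth read as ATP-dependent luminescence (CellTiter-Glo, 30 min at RT).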
DT40 TDP1 CPT = qHTS for Inhibitors of human tyrosyl-DNA phosphodiesterase 1 (TDP1): qHTS in cells in presence of CPT | chicken DT40 Tdp1-/-;hTDP1 cells + 20 nM CPT, ATP luminescence, 48 h | Potency, µM (titrated, usually from 46.2 µM), hits mostly inhibitors | 12% of 420,000 active | AID 686979, 2013; also: nearly all actives have a fitted effect of over 55% in size
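Chicken DT40 Tdp1-/- cells complemented with human TDP1, 400 cells/well, exposed to compounds plus 20 nM camptothecin for at least 48 h at 37 C; viability read as ATP content by CellTiter-Glo luminescence.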
Large screens that a line does not name were inactive; ! = a repeat was not active. Calls follow the shape of the dose curve; as a rule, active = well fitted curve in the direction sought with a large enough effect; inconclusive = small, poorly fitted or top-dose-only effect, or another doubt; inactive = no such curve, though single readings can be large; an effect the other way counts as inactive or inconclusive.

CC1Cc2ccccc2N1S(=O)(=O)c1cccc(C(=O)Nc2cccnc2)c1 (stereo unspecified)	DT40 TDP1 no CPT inconclusive, DT40 TDP1 CPT inconclusive
COc1ccc(NC(=O)C2CCCCN2S(=O)(=O)c2ccccc2)cc1S(=O)(=O)N1CCOCC1 (stereo unspecified)	none
COc1cccc(-c2noc(C3CCCN(C(=O)CC(C)(C)C)C3)n2)c1 (stereo unspecified)	DT40 TDP1 no CPT inconclusive, DT40 TDP1 CPT 16.4µM
COC(=O)c1cn(NC(=O)c2ccc([N+](=O)[O-])cc2Cl)c(=O)c2ccccc12	none
COc1cc2c(cc1OC)n(CC(=O)c1cc(C)ccc1C)c(=O)n1nc(CCn3nc(C)cc3C)nc21	none (no result: S2 tox, ATXN2 expr inh)
COc1ccc(C(=O)N2CCN(Cc3ccccc3)CC2)cc1[N+](=O)[O-]	DT40 TDP1 no CPT inconclusive (no result: ATXN2 expr inh)
CN1C(=O)/C(=N\OC(=O)c2cccc3ccccc23)c2ccccc21	TGFb SMAD3 inh inconclusive, DT40 TDP1 no CPT 13µM, DT40 TDP1 CPT 12µM
CCOC(=O)N1CCN(c2ncc3c(n2)CC(c2ccc(OC)c(OC)c2)CC3=O)CC1 (stereo unspecified)	none (no result: DT40 TDP1 no CPT, DT40 TDP1 CPT)
O=C(CSc1nc2ccsc2c(=O)n1Cc1ccccc1Cl)NCc1ccc(F)cc1	DT40 TDP1 no CPT 21µM, DT40 TDP1 CPT 16µM
Cc1cccc(Oc2ccc(NC(=O)C3CC=CCC3C(=O)O)cc2)c1 (stereo unspecified)	S2 tox inconclusive, DT40 TDP1 no CPT 2.1µM
CCOc1cc(C2CC(=O)Nc3c2c(=O)nc(SCc2cccc(Cl)c2)n3C)ccc1O (stereo unspecified)	DT40 TDP1 no CPT 8.2µM, DT40 TDP1 CPT inconclusive
OC(CNCCCCNCC(O)C(F)(F)F)C(F)(F)F (stereo unspecified)	none
Clc1ccc2c(N/N=C/c3cccc(Br)c3)ccnc2c1	ATXN2 expr inh inconclusive, DT40 TDP1 no CPT 16.4µM, DT40 TDP1 CPT 16.4µM (no result: S2 tox)
CC1(C)Cc2nc3sc4c(=O)n(CC(N)=O)cnc4c3cc2CO1	none
CCOC(=O)C1CCCN(C(=O)c2sc3nc(-c4ccccc4)cn3c2C)C1 (stereo unspecified)	DT40 TDP1 no CPT inconclusive, DT40 TDP1 CPT inconclusive
C[C@@H]1CN([C@H](C)CO)C(=O)c2cc(Br)cnc2O[C@H]1CN(C)C(=O)Cc1ccccc1	none
C=C(C)c1cccc(C(C)(C)NC(=O)NC2CC(C)(C)NC(C)(C)C2)c1	DT40 TDP1 CPT inconclusive
O=C(CSc1ccc(-c2ccc3c(c2)OCO3)nn1)Nc1nccs1	S2 tox inconclusive, TGFb SMAD3 inh inconclusive, DT40 TDP1 no CPT inconclusive
CCOC(=O)C1CCCN(C(=O)c2sc3nc(-c4ccc(F)cc4)cn3c2C)C1 (stereo unspecified)	DT40 TDP1 no CPT 26µM, DT40 TDP1 CPT inconclusive
CC(=O)Nc1cccc(-c2ccnc3c2CC(C)(C(=O)NCC2CC2)O3)c1 (stereo unspecified)	S2 tox inconclusive, DT40 TDP1 no CPT 2.91µM, DT40 TDP1 CPT 4.11µM
CC(C)C[C@H](CO)N(Cc1ccccc1)S(=O)(=O)N(Cc1ccccc1)[C@@H](CO)CC(C)C	S2 tox inconclusive, TGFb SMAD3 inh inconclusive, ATXN2 expr inh inconclusive, DT40 TDP1 no CPT 11.6µM!, DT40 TDP1 CPT 16.4µM
O=C(CCN1C(=O)/C(=C/c2ccccc2Cl)SC1=S)NCCc1ccc(O)cc1	DT40 TDP1 no CPT 9.2µM, DT40 TDP1 CPT inconclusive
CC(C)(C)c1ccc(C(=O)Nc2ccc(C(=O)N3CCOCC3)cc2)cc1	DT40 TDP1 no CPT 21µM, DT40 TDP1 CPT 23µM
Cc1cc(S(=O)(=O)NCc2ccc(N3CCN(C)CC3)cc2)c(C)s1	DT40 TDP1 no CPT 21µM, DT40 TDP1 CPT inconclusive
CCOc1ccccc1NC(=O)CCn1nc(C)c(S(=O)(=O)N2CCCCC2)c1C	none
O=C(CCOc1ccccc1)Nc1ccnn1C1CCN(CCc2ccccc2)CC1	DT40 TDP1 CPT inconclusive

Screening results: PubChem, National Center for Advancing Translational Sciences (NCATS)
